PubChem BioAssay (NCI)
This is part of a sample that, as a whole, favours compounds with a hit. Of some 83,000 tested, about 20% had one in any assay.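 The test compound was applied at a single concentration to cells in 96-well plates for 48 hours, and percent growth was recorded.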 A number with no mark means an inactive call. Calls of active or inactive are those of the source. The calls were made as follows: active = growth percent below 10; inactive = the rest.

Legend:
Experiment in all cases: NCI-60 one-dose screen, 48 h (100 = growth as untreated, 0 = no growth, -100 = all killed)
Details in all cases: 10 µM unless noted
NCI-H23 lung = test system: NCI-H23 lung
NCI-H226 lung = test system: NCI-H226 lung
NCI-H322M lung = test system: NCI-H322M lung
HOP-62 NSCLC = test system: HOP-62 NSCLC
NCI-H460 lung = test system: NCI-H460 lung
HOP-92 NSCLC = test system: HOP-92 NSCLC
NCI-H522 lung = test system: NCI-H522 lung
A549/ATCC NSCLC = test system: A549/ATCC NSCLC
786-0 renal = test system: 786-0 renal
COLO 205 colon = test system: COLO 205 colon

Structure (SMILES)	growth (NCI-H23 lung)	growth (NCI-H226 lung)	growth (NCI-H322M lung)	growth (HOP-62 NSCLC)	growth (NCI-H460 lung)	growth (HOP-92 NSCLC)	growth (NCI-H522 lung)	growth (A549/ATCC NSCLC)	growth (786-0 renal)	growth (COLO 205 colon)
Oc1c(CCl)cc(Cl)cc1Cc1cc(Cl)cc(Cc2cc(Cl)cc(CCl)c2O)c1O	5.68% (active)	32.4%	4.12% (active)	57.2%	11.9%	-18.3% (active)	-10.9% (active)	46.5%	55.3%	68.3%
N#Cc1c(NC(=O)c2cccs2)[n+]([O-])c2cc(C(F)(F)F)ccc2[n+]1[O-]	95.2%	97.1%	93.7%	112%	109%	33.2%	77.4%	96.1%	114%	109%
CCOC(=O)c1ccc(Nc2ncnc3ccc(NC(=O)c4ccccc4)cc23)cc1	83.7%	78.2%	95.6%	98.8%	95.5%	86.4%	73.3%	91.5%	86.8%	104%
CCOC(=O)c1c(-c2ccc(O)cc2)c(C#N)c2c(C#N)c(N)nn2c1N	72.6%	69.3%	95.1%	66.6%	74.3%	41.7%	39.2%	80.7%	93%	74.6%
COc1cc2nc3c(=O)n(CCN(C)C)cnn3c(=O)c2cc1OC	95.9%	103%	95.2%	101%	105%	100%	89%	105%	105%	102%
Cc1ccc2nc3nc4ccc[nH]c4cc3c2c1	65.1%	78.4%	72.5%	76.4%	53.8%	121%	90.1%	97.6%	108%	82.1%
Cc1cc(C)c(NC(=O)c2sc3nc4c(cc3c2N)CCCCCC4)c(C)c1	81.1%	75.6%	99.7%	45.6%	46.2%	51.3%	4.69% (active)	53.2%	48.7%	81.5%
Cc1c(Cl)cccc1NC(=O)c1sc2nc3c(cc2c1N)CN(Cc1ccccc1)CC3	66.1%	72.3%	73.1%	38.4%	22%	51.8%	0.814% (active)	58.6%	42.9%	51.5%
CCCn1c2cc(OCc3cn(-c4ccc(Cl)cc4)nn3)ccc2c2ccnc(C)c21	78.1%	69.5%	73%	70.1%	71.1%	50.5%	66.4%	70.8%	34.8%	44.1%
C#C[C@@]1(O)[C@@H](CO)O[C@@H](n2cc(Cl)c3c(N)ncnc32)[C@@H]1O	0.604% (active)	1.13% (active)	-3.01% (active)	-4.82% (active)	-19.1% (active)	-27.1% (active)	-29% (active)	-31.1% (active)	-58.8% (active)	-39.4% (active)
O=C1CCC23OC(C(O)c4ccccc4N12)C1C(Br)=NOC13 (stereo not given)	99.1%	110%	107%	96.8%	110%	109%	99.9%	99.7%	94.6%	108%
O=C(O)c1cn(C2CC2)c2cc(N3CCN(Cc4nnc(Nc5ccccc5)o4)CC3)c(F)cc2c1=O	105%	108%	93.5%	99.8%	104%	104%	92.7%	98.3%	94.9%	104%
NS(=O)(=O)c1ccc(N2Cc3cc(Cl)ccc3OC3=C2C(=O)N(CC2CCCCC2)C3=O)cc1	-36.5% (active)	-23.5% (active)	65.4%	-60.9% (active)	-55.1% (active)	-76.6% (active)	-68.6% (active)	-43.5% (active)	-84.7% (active)	-83.2% (active)
